Inconclusive results are not listed. Activity calls are given as the source filed them. The call rests on the fitted dose curve; in most records, active means well fitted curve in the direction sought with a large enough effect; inconclusive means small, poorly fitted or top-dose-only effect, or another doubt; inactive means no such curve, though single readings can be large or run the other way.

Chain of Protein phosphatase 1D (Homo sapiens) (O15297 whole entry, looked up): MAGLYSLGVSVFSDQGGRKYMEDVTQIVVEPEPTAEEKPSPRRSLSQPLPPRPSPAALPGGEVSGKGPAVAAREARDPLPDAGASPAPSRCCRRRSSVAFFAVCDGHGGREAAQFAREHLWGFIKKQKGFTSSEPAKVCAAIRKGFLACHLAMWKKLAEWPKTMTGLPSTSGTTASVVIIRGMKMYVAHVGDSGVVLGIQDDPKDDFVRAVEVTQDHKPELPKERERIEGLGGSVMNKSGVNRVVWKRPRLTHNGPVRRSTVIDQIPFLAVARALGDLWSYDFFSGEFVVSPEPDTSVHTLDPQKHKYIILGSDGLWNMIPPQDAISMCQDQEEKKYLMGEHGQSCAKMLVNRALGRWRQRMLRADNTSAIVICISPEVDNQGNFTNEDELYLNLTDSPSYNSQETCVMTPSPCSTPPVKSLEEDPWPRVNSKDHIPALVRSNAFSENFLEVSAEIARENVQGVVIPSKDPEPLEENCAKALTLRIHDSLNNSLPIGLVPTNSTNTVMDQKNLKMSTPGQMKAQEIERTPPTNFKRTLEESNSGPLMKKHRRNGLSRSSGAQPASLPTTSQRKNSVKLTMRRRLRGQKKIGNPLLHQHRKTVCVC

In this assay the target is Protein phosphatase 1D (Homo sapiens) (UniProt O15297). Briefly: Rhodamine-PBP qHTS Assay for Modulators of WT P53-Induced Phosphatase 1 (WIP1) (AID 1347425). Particulars: recombinant WIP1, Rhodamine-PBP phosphate fluorescence, real-time; series mostly up to 57.5 µM. From the text:
Assay Provider (PI): Nathan Coussens Ph.D.
National Center for Advancing Translational Sciences (NCATS), Rockville, MD
National Institute of Health (NIH), Bethesda, Maryland
WT P53-Induced Phosphatase 1 (WIP1) is a member of the magnesium-dependent serine/threonine protein phosphatase (PPM) family and is induced by P53 in response to DNA damage. In several human cancers, the WIP1 protein is overexpressed, which is generally associated with a worse prognosis. Although WIP1 is an attractive therapeutic target, no potent, selective, and bioactive small-molecule modulator with favorable pharmacokinetics has been reported. Phosphatase enzymes are among the most challenging targets for small molecules because of the difficulty of achieving both modulator selectivity and bioavailability. Another major obstacle has been the availability of robust and physiologically relevant phosphatase assays that are suitable for high-throughput screening.
Here, we describe two orthogonal biochemical WIP1 activity assays that utilize phosphopeptides from native WIP1 substrates. We optimized a RapidFire MS assay to quantify the enzymatically dephosphorylated peptide reaction product in a 384-well format. Additionally, a redshifted Rhodamine-PBP fluorescence assay was optimized in a 1,536-well format to enable real-time WIP1 activity measurements through the detection of the orthogonal reaction product, Pi. We validated these two optimized assays by quantitative high-throughput screening against the National Center for Advancing Translational Sciences (NCATS) Pharmaceutical Collection and used secondary assays to confirm and evaluate inhibitors identified in the primary screen.
SEQUENCE No. (e.g., 1, 2, 3, etc.); […] (e.g., Cells, Incubation, Reagent, etc.); VALUE; DESCRIPTION
1; Reagent; 3 uL; WIP1 (6.7 nM), Rh-PBP (13.3 uM), columns 1-48
3; Library Compounds; 23 nL; NCATS Pharmaceutical Collection, column 5-48
4; Control Compounds; DMSO in column 2, GSK2830371 (57.5 uM, final) in 3-fold serial dilutions in column 3, GSK2830371 (1.15 uM, final) in column 4
5; Time; 1 hr; incubation
6; Detection; fluorescence (f0); ViewLux, excitation filter = 525 nm, emission filter = 598 nm
7; Reagent; 1 uL; VEPP-pS-QETFS (40 uM), columns 2-48
8; Detection; fluorescence (f1); ViewLux, excitation filter = 525 nm, emission filter = 598 nm
NOTES (numbers refer to sequence above)
1 & 2; Black medium binding Greiner 1536-well plates (# 789176-F); assay buffer: 50 mM Tris-HCl pH 7.5, 30 mM MgCl2, 1mM TCEP, 0.1 mM EGTA, 75 ug/mL BSA; dispensed with a BioRaptr liquid handler (Beckman Coulter).
3 & 4; Kalypsys pintool (equipped with 1536 pinhead, Wako USA) transfer. Tip wash sequence: DMSO, methanol, 3 sec vacuum dry.
5; Room temperature incubation.
7; VEPPL-pS-QETFS in assay buffer dispensed with a BioRaptr; final reaction conditions: 5 nM WIP1, 10 uM VEPPL-pS-QETFS, 10 uM Rh-PBP, 50 mM Tris-HCl pH 7.5, 30 mM MgCl2, 1 mM TCEP, 0.1 mM EGTA, 75 ug/mL BSA.
8; Measurement taken at 1 min intervals for 11 min. Delta readout = f1 - f0.
`C[N+](C)(C)CC(=O)O`: the result was inactive.
With `O=c1[nH]cnc2c1ncn2[C@H]1CC[C@@H](CO)O1`, the result was inactive.
As to `COc1ccc2cccc(CCNC(C)=O)c2c1`, the outcome was inactive.
In the case of `CCN(CC)CCNC(=O)c1ccc(N)cc1`, the result was inactive.
Take `Clc1ccc(Cn2c(CN3CCCC3)nc3ccccc32)cc1`: the result was inactive.
In the case of `N#C[C@H]1C[C@H]2C[C@@H]2N1C(=O)[C@@H](N)C12CC3CC(CC(O)(C3)C1)C2` it was “inactive”.
In the case of `CCn1cc(C(=O)O)c(=O)c2ccc(C)nc21` it was “inactive”.
On to `O=C(O)Cc1cccc2ccccc12`, for which the outcome was inactive.
Turning to `CC1=C(/C=C/C(C)=C/C=C/C(C)=C/C(=O)Nc2ccc(O)cc2)C(C)(C)CCC1`, the outcome was inactive.
For the compound `CN(C)CCC(c1ccccc1)c1ccccn1` (stereo not given), the outcome was inactive.
`CC[C@]1(O)C[C@@H]2CN(CCc3c([nH]c4ccccc34)[C@@](C(=O)OC)(c3cc4c(cc3OC)N(C)[C@H]3[C@@](O)(C(=O)OC)[C@H](OC(C)=O)[C@]5(CC)C=CCN6CC[C@]43[C@@H]65)C2)C1`: the result was inactive.
In the case of `COc1cc2ncnc(Nc3ccc(F)c(Cl)c3)c2cc1OCCCN1CCOCC1` it was “inactive”.
For the compound `CN1C[C@H]2c3ccccc3Oc3ccc(Cl)cc3[C@@H]2C1`, the outcome was inactive.
On to `CC(=O)c1ccc(S(=O)(=O)NC(=O)NC2CCCCC2)cc1`, for which the outcome was inactive.
As for `CC(C)(C)c1ccc(C(O)CCCN2CCC(C(O)(c3ccccc3)c3ccccc3)CC2)cc1` (stereo not given), the result was inactive.
With `CC/C(=C(\c1ccccc1)c1ccc(OCCN(C)C)cc1)c1ccccc1`, the outcome was inactive.
As for `CC(C)NCC(O)COc1cccc2[nH]ccc12` (stereo not given), the result was inactive.
For the compound `NC(N)=Nc1nc(CSCC/C(N)=N/S(N)(=O)=O)cs1`, the outcome was inactive.
`O=C(CCCCCCC(=O)Nc1ccccc1)NO`: the result was inactive.
In the case of `O=C(O)c1cc(-c2ccccc2)nc2ccccc12`, the outcome was inactive.
On to `COC(=O)[C@@H]1[C@H]2C[C@H]3c4[nH]c5ccccc5c4CCN3C[C@@H]2CC[C@@H]1O`, for which the outcome was inactive.
For the compound `O=C(NCCN1CCOCC1)c1ccc(Cl)cc1`, the result was inactive.
For `CCN(CC)C(=O)c1ccc(O)c(OC)c1`, the result was inactive.
With `O=C1NCC2(CCN(CCc3ccccc3)CC2)O1`, the result was inactive.
In the case of `CC(C)OC(=O)C(C)(C)Oc1ccc(C(=O)c2ccc(Cl)cc2)cc1` it was “inactive”; in that of `O=C(O)CCc1nc(-c2ccccc2)c(-c2ccccc2)o1`, “inactive”; in that of `CCN(CC)CCOC(=O)c1ccc(N)cc1`, “inactive”.
As for `CC(=O)O[C@]1(C(C)=O)CC[C@H]2[C@@H]3C=C(Cl)C4=CC(=O)[C@@H]5C[C@@H]5[C@]4(C)[C@H]3CC[C@@]21C`, the entry is “inactive”; as for `NCCS`, “inactive”; as for `C[C@@H](O)[C@H]1C(=O)N2C(C(=O)O)=C(S[C@@H]3CN[C@H](C(=O)N(C)C)C3)[C@H](C)[C@H]12`, “inactive”.
For `CCCNC(=O)NS(=O)(=O)c1ccc(Cl)cc1`, the outcome was inactive.
For the compound `COC[C@@H](c1ccc(C(F)(F)F)cc1)N1CCN(C2(C)CCN(C(=O)c3c(C)ncnc3C)CC2)C[C@H]1C`, the result was inactive.
Turning to `COc1ccccc1N1CCN(CCCNc2cc(=O)n(C)c(=O)n2C)CC1`, the result was inactive.
Consider `CCN1CCC[C@H]1CNC(=O)c1cc(S(N)(=O)=O)ccc1OC`, for which the outcome was inactive.
As for `CC(=O)Oc1cc2c(s1)CCN(C(C(=O)C1CC1)c1ccccc1F)C2` (stereo not given), the entry is “inactive”.
`CC(=O)N[C@@H](CS)C(=O)O`: the outcome was inactive.
Turning to `C[N+](C)(C)CCCCCC[N+](C)(C)C`, the outcome was inactive.
`CC(=O)CCCCn1c(=O)c2c(ncn2C)n(C)c1=O`: the result was inactive.
In the case of `O=C1NC(=O)C(c2ccccc2)(c2ccccc2)N1` it was “inactive”; in that of `OC[C@@H](O)[C@H](O)[C@H](O)[C@@H](O)CO`, “inactive”.

The values above are taken from PubChem BioAssay (NCATS).
